In PubChem BioAssay:
Calls of active or inactive are those of the source.

Experiments:
[1] = test system: Wnt5a (protein binding on small-molecule microarray); assay: small molecules binding Wnt5a protein – biophysical, small-molecule microarray, 635/667 nm fluorescence, primary screen (AID 1142); details: 635 nm fluorescence, higher = more signal;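 further: fluorescence read at 667 nm with signal to noise per printed feature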
[2] = ATP-based viability of Huh7 replicon cells – cell-based, CellTiter-Glo luminescence, basal, 48 h, cytotoxicity control for HCV replication inhibitor project, primary screen (AID 1143); details: higher = more signal, called active from +8 up or from −8 down;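 further: Huh7 hepatoma cells carrying a hepatitis C replication reporter with no stimulus; test concentration not given here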
[3] = basal CRE-LacZ reporter activity in PC12 – cell-based, unstimulated, primary screen (AID 1145); details: no forskolin, luminescence, 4.5 h, higher = more signal, called active from +8 up or from −8 down
[4] = forskolin-driven CRE-LacZ activity in PC12 – cell-based, CRE-LacZ reporter, forskolin-stimulated, primary screen (AID 1146); details: luminescence, 4.5 h, higher = more signal, called active from +8 up or from −8 down;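 further: PC12 cells with 6xCRE LacZ reporter stimulated by forskolin 10 µM; beta-galactosidase reporter signal reflecting CREB driven transcription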
[5] = molecular target: Streptavidin (Streptomyces avidinii) (UniProt P22629); assay: compounds binding control protein streptavidin – biophysical, small-molecule microarray, 635/667 nm fluorescence, artefact control for SMM compound annotation, primary screen (AID 1147); details: higher = more signal;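 further: signal reflects streptavidin binding to arrayed compounds as a control protein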
[6] = probe aInhba binding on compound microarray – biochemical, small-molecule microarray, 635/667 nm fluorescence, primary screen (AID 1148); details: higher = more signal;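 further: score merges 667nm spot fluorescence with signal-to-noise for antibody binding to printed compounds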
Torsin-1A (Homo sapiens) [7] = molecular target: Torsin-1A (Homo sapiens) (UniProt O14656); assay: TOR1A wild-type binding on microarray – cell lysate, small-molecule microarray, lysate, 635/667 nm, primary screen (AID 1149); details: COS7 hTOR1A-WT lysate, 635 nm fluorescence, higher = more signal
Torsin-1A (Homo sapiens) [8] = molecular target: Torsin-1A (Homo sapiens) (UniProt O14656); assay: torsin A mutant lysate binding on microarrays – cell lysate, small-molecule microarray, COS7 lysate, 635/667 nm fluorescence, primary screen (AID 1150); details: COS7 hTOR1A mutant lysate, 635 nm fluorescence, higher = more signal;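 further: score pools 667 nm emission and signal to noise measuring lysate protein binding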
[9] = test system: Sonic hedgehog protein (Shh); assay: Sonic hedgehog microarray binding compounds – biochemical, small-molecule microarray, 635/667 nm fluorescence, primary screen (AID 1151); details: 635 nm fluorescence, higher = more signal;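 further: Shh protein binding to compounds spotted on small-molecule microarray slides; score combines spot fluorescence intensity with signal-to-noise across triplicate slides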
[10] = optical density shifts of acrAB sulA E. coli – strain DRC41, OD650, 48 h, E. coli filamentation inducer project, primary screen (AID 1152); details: higher = more signal, called active from +8 up or from −8 down;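 further: E. coli MC1000 strain DRC41 lacking acrAB efflux pump and sulA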
[11] = probe aLefty1 binding on compound microarray – biochemical, small-molecule microarray, 635/667 nm fluorescence, primary screen (AID 1153); details: higher = more signal;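 further: score merges spot fluorescence with signal-to-noise ratio from the scanned slide images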
[12] = plasmodial surface anion channel blockers, osmotic lysis – cell-based, P. falciparum Indochina, OD700, 1 h, primary screen (AID 1154); details: P. falciparum Indochina infected RBC osmotic lysis, higher = more signal, called active from +8 up or from −8 down
[13] = plasmodial surface anion channel blockers, osmotic lysis – cell-based, P. falciparum Indochina, OD700, 2 h, primary screen (AID 1155);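 further: lysis reports solute entry through the parasite surface anion channel PSAC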; details: P. falciparum Indochina infected erythrocytes, higher = more signal, called active from +8 up or from −8 down
[14] = changes in parasitized red cell lysis, either direction – P. falciparum Indochina, OD700, 3 h, PSAC antagonist project, primary screen (AID 1156); details: P. falciparum-infected erythrocytes, osmotic lysis, higher = more signal, called active from +8 up or from −8 down
[15] = plasmodial surface anion channel blockers, osmotic lysis – cell-based, P. falciparum Indochina, OD700, 18 h, primary screen (AID 1157); details: P. falciparum Indochina infected erythrocytes, osmotic lysis OD700, 18 h; higher = more signal, called active from +8 up or from −8 down
[16] = S6 kinase pathway phospho-S6 level changes – cell-based, A549, cytoblot, luminescence, serum-stimulated, primary screen (AID 1158); details: 5 h, higher = more signal;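 further: serum-stimulated A549 lung adenocarcinoma cells; signal is phosphorylated S6 detected by cytoblot immunostaining with HRP secondary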
[17] = molecular target: NADPH oxidase 2 (Homo sapiens) (UniProt P04839); assay: compounds shifting NOX2 Amplex Red fluorescence – cell-based, HEK293-NOX2, PMA-stimulated, NOX inhibitor project, primary screen (AID 1159); details: 45 min, higher = more signal, called active from +8 up or from −8 down; further: test concentration not given here
[18] = molecular target: NADPH oxidase 4 (Homo sapiens) (UniProt Q9NPH5); assay: compounds shifting NOX4 Amplex Red fluorescence – cell-based, HEK293-NOX4, tetracycline-induced, NOX inhibitor project, primary screen (AID 1160); details: HEK293-NOX4, Amplex Red H2O2 fluorescence, 45 min; higher = more signal, called active from +8 up or from −8 down
[19] = molecular target: NADPH oxidase 5 (Homo sapiens) (UniProt Q96PH1); assay: compounds shifting NOX5 Amplex Red fluorescence – cell-based, HEK293-NOX5, NOX inhibitor project, primary screen (AID 1161); details: HEK293-NOX5, ionomycin, 45 min, higher = more signal
[20] = compound effects on lung adenocarcinoma cell viability – A549, calcein-AM fluorescence, 48 h, basal, profiling panel (AID 1162); details: higher = more signal; further: test concentration not given here

Streptavidin (Streptomyces avidinii), sequence (P22629 whole entry, looked up): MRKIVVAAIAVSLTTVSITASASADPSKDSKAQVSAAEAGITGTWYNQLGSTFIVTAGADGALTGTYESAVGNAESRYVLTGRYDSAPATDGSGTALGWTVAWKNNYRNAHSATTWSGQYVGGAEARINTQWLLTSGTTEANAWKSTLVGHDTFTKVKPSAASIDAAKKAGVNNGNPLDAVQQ
NADPH oxidase 5 (Homo sapiens), sequence (Q96PH1 whole entry, looked up): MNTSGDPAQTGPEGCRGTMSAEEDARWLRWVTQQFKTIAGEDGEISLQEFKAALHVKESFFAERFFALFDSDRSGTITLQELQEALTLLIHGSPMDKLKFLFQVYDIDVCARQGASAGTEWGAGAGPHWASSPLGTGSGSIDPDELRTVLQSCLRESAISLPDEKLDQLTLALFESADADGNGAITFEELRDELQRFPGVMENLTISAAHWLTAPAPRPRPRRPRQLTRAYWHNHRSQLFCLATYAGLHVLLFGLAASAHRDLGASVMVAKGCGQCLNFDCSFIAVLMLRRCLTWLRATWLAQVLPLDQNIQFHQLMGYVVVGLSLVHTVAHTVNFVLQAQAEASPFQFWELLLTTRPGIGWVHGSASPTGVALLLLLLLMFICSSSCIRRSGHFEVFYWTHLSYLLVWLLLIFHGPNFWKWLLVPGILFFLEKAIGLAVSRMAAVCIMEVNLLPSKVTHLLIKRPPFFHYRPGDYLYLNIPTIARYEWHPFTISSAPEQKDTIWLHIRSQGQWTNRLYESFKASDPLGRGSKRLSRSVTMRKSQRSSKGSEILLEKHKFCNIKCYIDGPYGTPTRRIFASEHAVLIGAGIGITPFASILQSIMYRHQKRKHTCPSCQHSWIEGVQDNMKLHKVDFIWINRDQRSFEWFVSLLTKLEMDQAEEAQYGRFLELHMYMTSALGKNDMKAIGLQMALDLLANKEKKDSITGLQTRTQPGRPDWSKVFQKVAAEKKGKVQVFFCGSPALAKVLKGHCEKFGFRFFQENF
Torsin-1A (Homo sapiens), sequence (O14656 whole entry, looked up): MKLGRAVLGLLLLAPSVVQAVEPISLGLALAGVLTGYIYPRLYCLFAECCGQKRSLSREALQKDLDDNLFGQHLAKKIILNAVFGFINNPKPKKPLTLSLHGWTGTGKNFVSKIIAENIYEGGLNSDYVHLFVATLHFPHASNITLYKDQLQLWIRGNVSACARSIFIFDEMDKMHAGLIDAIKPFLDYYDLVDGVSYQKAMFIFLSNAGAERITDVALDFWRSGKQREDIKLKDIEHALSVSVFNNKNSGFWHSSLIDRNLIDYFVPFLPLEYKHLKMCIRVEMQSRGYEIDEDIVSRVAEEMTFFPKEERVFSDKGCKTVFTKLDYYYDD
NADPH oxidase 2 (Homo sapiens), sequence (P04839 whole entry, looked up): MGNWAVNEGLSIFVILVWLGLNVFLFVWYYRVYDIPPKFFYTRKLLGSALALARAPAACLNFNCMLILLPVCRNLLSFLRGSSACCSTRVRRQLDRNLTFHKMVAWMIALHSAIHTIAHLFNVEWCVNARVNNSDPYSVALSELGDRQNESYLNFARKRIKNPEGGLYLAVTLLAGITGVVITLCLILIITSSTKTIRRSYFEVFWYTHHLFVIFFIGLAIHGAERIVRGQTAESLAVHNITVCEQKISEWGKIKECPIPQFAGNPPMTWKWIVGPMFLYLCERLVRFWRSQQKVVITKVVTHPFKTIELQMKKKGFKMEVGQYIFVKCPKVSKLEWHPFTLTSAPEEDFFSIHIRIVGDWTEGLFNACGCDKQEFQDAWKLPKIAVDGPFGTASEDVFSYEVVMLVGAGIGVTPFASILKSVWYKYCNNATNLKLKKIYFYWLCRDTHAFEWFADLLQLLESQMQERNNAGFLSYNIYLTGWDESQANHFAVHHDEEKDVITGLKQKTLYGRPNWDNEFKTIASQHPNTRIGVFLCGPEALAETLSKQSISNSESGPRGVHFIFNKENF
NADPH oxidase 4 (Homo sapiens), sequence (Q9NPH5 whole entry, looked up): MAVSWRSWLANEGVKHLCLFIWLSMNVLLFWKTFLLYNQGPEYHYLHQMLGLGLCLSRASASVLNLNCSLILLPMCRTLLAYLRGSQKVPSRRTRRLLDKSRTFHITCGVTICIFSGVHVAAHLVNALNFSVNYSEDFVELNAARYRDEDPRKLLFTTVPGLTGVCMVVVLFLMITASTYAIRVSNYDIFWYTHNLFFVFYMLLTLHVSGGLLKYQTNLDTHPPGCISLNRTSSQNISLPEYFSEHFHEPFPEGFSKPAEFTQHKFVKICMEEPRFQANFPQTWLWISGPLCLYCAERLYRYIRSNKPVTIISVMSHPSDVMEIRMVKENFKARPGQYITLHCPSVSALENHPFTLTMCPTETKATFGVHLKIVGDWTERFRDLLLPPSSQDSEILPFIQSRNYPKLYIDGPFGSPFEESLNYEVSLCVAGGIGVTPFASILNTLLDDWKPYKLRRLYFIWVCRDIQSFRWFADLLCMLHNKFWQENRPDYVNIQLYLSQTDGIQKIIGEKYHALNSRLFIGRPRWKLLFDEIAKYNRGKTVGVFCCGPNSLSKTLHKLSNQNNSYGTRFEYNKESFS

| SMILES | composite z-score [1] | z-score [2] | z-score [3] | z-score [4] | composite z-score [5] | composite z-score [6] | composite z-score (Torsin-1A (Homo sapiens) [7]) | composite z-score (Torsin-1A (Homo sapiens) [8]) | composite z-score [9] | z-score [10] | composite z-score [11] | z-score [12] | z-score [13] | z-score [14] | z-score [15] | z-score [16] | z-score [17] | z-score [18] | z-score [19] | z-score [20] |
| --- | --- | --- | --- | --- | --- | --- | --- | --- | --- | --- | --- | --- | --- | --- | --- | --- | --- | --- | --- | --- |
| COc1ccc([Si](C)(C)[C@H]2[C@H](CC(=O)N(CCO)Cc3ccccc3)O[C@@]3(C(=O)N(Cc4ccc(N5CCC5=O)cc4)c4ccccc43)[C@@H]2C)cc1 | -0.161 | -2.68 (inactive) | 1.82 (inactive) | -0.316 (inactive) | -0.161 | -0.128 | 0.162 | 0.294 | 0.407 | 1.33 (inactive) | -0.188 | 27.1 (active) | 21.7 (active) | 0.241 (inactive) | 2.17 (inactive) | 1.39 | 0.946 (inactive) | 1.25 (inactive) | 2.96 | -0.0126 |
| C[C@@H](OCc1ccccc1)C1NC(=O)[C@@]23C(=O)N[C@@H](Cc4ccccc4)C2[C@H](C)[C@@]2(C)O[C@H]2C3/C=C/C/C=C\CNC(=O)[C@@H]2CCCN2C1=O (stereo not given in full) | -0.13 | -0.866 (inactive) | 2.13 (inactive) | -1.55 (inactive) | -0.9 | -0.192 | -0.0343 | 1.12 | 0.558 | 2.21 (inactive) | -0.239 | 1.49 (inactive) | 0.0899 (inactive) | 0.933 (inactive) | 0.231 (inactive) | 0.663 | -0.0597 (inactive) | 0.397 (inactive) | -0.915 | 0.791 |
| C=C(CCCC)/C(=C/C[C@@H](OC(=O)c1ccncc1)c1ccc(OCCO)cc1)c1cnc2ccccc2c1 | 0.826 | -1.93 (inactive) | 13.4 (active) | -0.929 (inactive) | 1.72 | 0.108 | 0.546 | 0.653 | 2.1 | 1.21 (inactive) | 0.199 | 26.2 (active) | 9.47 (active) | 1.54 (inactive) | 1.39 (inactive) | -0.175 | -1.06 (inactive) | -1.43 (inactive) | -0.922 | 0.4 |
| COc1ccc(C(=O)Nc2cccc(CN3C(=O)[C@@]4(O[C@@H](CCO)[C@H]([Si](C)(C)c5ccc(OC)cc5)[C@H]4C)c4ccccc43)c2)cc1 | 0.143 | -8.03 (active) | 4.03 (inactive) | -2.29 (inactive) | 0.182 | -0.0523 | 0.317 | 0.478 | 0.626 | 0.677 (inactive) | -0.0082 | 9.1 (active) | 1.27 (inactive) | -0.984 (inactive) | -0.11 (inactive) | 0.487 | -6.67 (inactive) | -2.83 (inactive) | -2.96 | -3.95 |
| CC1CC/C=C\[C@H]2OC34C=CCN(C(C)C)C(=O)[C@H]3N(C(CO)C(C)C)C(=O)[C@@H]4C2C(=O)O1 (stereo not given in full) | -0.0784 | 0.114 (inactive) | -0.346 (inactive) | -0.791 (inactive) | -1.28 | -0.133 | -0.87 | -0.22 | -0.137 | 2.16 (inactive) | -0.225 | 1.3 (inactive) | -0.74 (inactive) | 0.604 (inactive) | -0.531 (inactive) | 0.0551 | 1.49 (inactive) | 0.743 (inactive) | 1.79 | 1.06 |
| [N-]=[N+]=NCc1ccccc1C[C@@]1(C(=O)O)N=C(c2ccc(OCCCO)cc2)O[C@@H]1c1ccccc1 | 0.0855 | -0.563 (inactive) | -0.137 (inactive) | 0.718 (inactive) | 0.246 | -0.0421 | -0.233 | 0.0019 | -0.515 | 0.706 (inactive) | -0.0654 | 15.1 (active) | 2.07 (inactive) | 0.912 (inactive) | 0.199 (inactive) | 0.218 | 1.07 (inactive) | 1.34 (inactive) | 1.48 | 0.349 |
| COC(=O)c1c2oc(c1C(=O)OC)C(=O)N[C@@H](C(C)C)Cn1nncc1C1(CCCCC1)NC(=O)N[C@H](CO)CC2 | -0.0906 | -0.475 (inactive) | 1.44 (inactive) | -0.575 (inactive) | 0.235 | -0.195 | 0.217 | -0.422 | -0.0256 | 3.17 (inactive) | -0.235 | 1.05 (inactive) | 1.49 (inactive) | 0.168 (inactive) | 1.41 (inactive) | 0.651 | 0.234 (inactive) | 0.991 (inactive) | -0.162 | 2.55 |
| CCCNC(=O)[C@@H]1c2ccccc2C(=O)N(Cc2cc(C(F)(F)F)cc(C(F)(F)F)c2)[C@H]1c1ccc(CO)cc1 | 0.311 | -2.67 (inactive) | 0.649 (inactive) | -1.13 (inactive) | -0.555 | -0.157 | -0.0027 | 0.19 | 1 | 1.63 (inactive) | 0.233 | 3.17 (inactive) | 1.07 (inactive) | -0.631 (inactive) | 0.77 (inactive) | 0.488 | 0.602 (inactive) | -0.772 (inactive) | 0.69 | 1.16 |
| COC(=O)C(CC#Cc1ccc2c(c1)[C@]1(C(=O)N2)[C@H](C(=O)O)[C@H]2C(=O)O[C@H](c3ccccc3)[C@H](c3ccccc3)N2[C@@H]1c1ccc(OCCO)cc1)C(=O)OC | 0.562 | -2.27 (inactive) | -0.258 (inactive) | -1.32 (inactive) | 1.25 | 0.0714 | 0.734 | 1.06 | 0.969 | 3.78 (inactive) | 0.305 | 10 (active) | 0.0825 (inactive) | 0.646 (inactive) | -2.18 (inactive) | 2.47 | 1.39 (inactive) | 0.164 (inactive) | 0.396 | 2.54 |
